These results are taken from PubChem BioAssay AID817 (Emory University Molecular Libraries Screening Center, 2007).

Molecules are shown by their SMILES. Screen size: about 140,000 compounds; about 300 (0.21%) were called active.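 Rule for the calls: active = z-score above 3 at both the 24 hr and the 30 hr optical density reads; inactive = the rest, inconclusive results apart.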 The list comes from a sample in which actives are over-represented; it also holds similar structures and randomly drawn compounds.

A short description of this experiment: restorers of sdo1-deficient yeast growth – S. cerevisiae, bone marrow failure model, primary screen (AID 817).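 Note: z-score against mean and SD of all compound wells on the same plate.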 The following applies: S. cerevisiae sdo1-depleted JHY4D growth rescue, at 10 µM, stronger effect = higher value, pdr5 snq2 efflux-pump mutant strain.
The mark [1] stands for this setting: OD600, measured here: growth rescue at 24 h.

Turning to `N#Cc1ccccc1NC(=O)COc1c(Br)cc(Br)c2cccnc12`, the z-score by setting is: (OD600 30 h) 0.47 (inactive); under setting [1], 2.32.
The corresponding values for `CCCCNC(=O)CSc1nc2ccc(NC(=O)CSc3nnc(N)s3)cc2s1` are 0.08 (inactive) and -0.52.
The corresponding values for `O=C(c1ccc(S(=O)(=O)c2ccccc2)cc1)N1CCCCCC1` are 1.85 (inactive) and 2.69.
The corresponding values for `Cc1ccc(S(=O)(=O)N2CCC(C(=O)N[C@@H](C)C(=O)NCc3ccco3)CC2)cc1` are 1.22 (inactive) and 0.16.
With `Cc1ccc(C(C)C)cc1OCCN1CCCC1`, the z-score reads like this: (OD600 30 h) -1.51 (inactive); under setting [1], -0.59.
As to `FC(F)(F)c1cccc(N/N=C/c2ccccc2)c1`, the z-score runs as follows: (OD600 30 h) -1.78 (inactive); under setting [1], -1.53.
The corresponding values for `CC(=O)COc1ccc2c(-c3ccccc3)cc(=O)oc2c1` are -0.11 (inactive) and -0.39.
With `C=CCNC(=O)c1ccccc1NC(=O)c1ccc(Cl)c(S(=O)(=O)Nc2cccc(C)c2C)c1`, the z-score is, setting by setting: (OD600 30 h) -0.47 (inactive); under setting [1], 0.23.
The corresponding values for `CCOC(=O)c1c(NC(=S)Nc2ccccc2C)sc2c1CCC2` are -0.66 (inactive) and 0.75.
The corresponding values for `N#C/C(=C\C1=C(N2CCOCC2)C(=C\c2ccccc2)/CC1)C(=O)Nc1ccccc1F` are 0.41 (inactive) and 2.72.
The corresponding values for `COCCCNC(=O)CNC(=S)N(Cc1cc(OC)c(OC)c(OC)c1)C1CCCC1` are 1.27 (inactive) and 0.62.
Regarding `COCCn1c(=NC(=O)c2ccccc2[N+](=O)[O-])sc2cc(S(C)(=O)=O)ccc21`, the z-score by setting is: (OD600 30 h) -0.84 (inactive); under setting [1], -0.91.
The corresponding values for `O=[N+]([O-])c1cccc(S(=O)(=O)N2CCCCCC2)c1` are 0.38 (inactive) and -0.08.
The corresponding values for `N/C(=N\OC(=O)N1c2ccccc2Sc2ccccc21)c1ccc(Br)cc1` are -1.34 (inactive) and -1.41.
As for `CSCC[C@H](NC(=O)OC(C)(C)C)C(=O)N/N=C/c1cc2ccc(C)cc2nc1Cl`, the z-score reads like this: (OD600 30 h) -1.17 (inactive); under setting [1], -0.96.
The corresponding values for `Cc1ccn(-c2cccc(-n3ccc(C)n3)n2)n1` are -0.06 (inactive) and -0.3.
The corresponding values for `Cc1ccc(Sc2ccncc2S(N)(=O)=O)cc1` are 1.59 (inactive) and 0.76.
`O=C(COC(=O)/C=C/c1nc2ccccc2s1)Nc1ccccc1Oc1ccccc1`: the z-score (OD600 30 h) is -0.21 (inactive) and the z-score under setting [1] is 0.04.
As to `CCCn1c(=O)c2c(C(F)(F)F)cc(-c3cccs3)nc2n(CCC)c1=O`, the z-score is 1.32 (inactive) (OD600 30 h) and 2.13 under setting [1].
The corresponding values for `CCOC(=O)C1=C(C)Nc2nc3ccccc3n2C1c1cccs1` (stereo not given) are -0.33 (inactive) and 0.25.
The corresponding values for `Cc1ccc(S/C(=N\S(=O)(=O)c2ccc(Cl)cc2)c2ccccc2)cc1` are -0.79 (inactive) and -1.13.
The corresponding values for `CC[C@H]1OC(=O)[C@H](C)[C@@H](O[C@H]2C[C@@](C)(OC)[C@@H](O)[C@H](C)O2)[C@H](C)[C@@H](O[C@@H]2O[C@H](C)C[C@H](N(C)C)[C@H]2O)[C@](C)(O)C[C@@H](C)[C@@H]2N[C@@H](COCCOC)O[C@H]([C@H]2C)[C@]1(C)O` are 2.24 (inactive) and 2.51.
In the case of `COc1cc(OC)c(-n2cc(-c3ccc(Cl)cc3)[nH]c2=O)cc1Cl`, the z-score reads like this: (OD600 30 h) 0.21 (inactive); under setting [1], 1.29.
The corresponding values for `CCOc1ccc(NC(=S)N2CCC(N(C)CC3CCCO3)CC2)cc1` (stereo not given) are 0.68 (inactive) and 1.31.
`O=C(NC(=O)N1CCOCC1)c1ccccc1`: the z-score is 0.99 (inactive) (OD600 30 h) and 0.24 under setting [1].
Take `COC(=O)Cc1ccc(OCC(=O)Nc2ccc(OC(F)(F)F)cc2)cc1`: the z-score by setting is: (OD600 30 h) 0.38 (inactive); under setting [1], 0.19.
The corresponding values for `CCn1c(SCC(=O)N/N=C/C=C/c2ccccc2[N+](=O)[O-])nnc1-c1ccccc1` are 0.43 (inactive) and -0.06.
The corresponding values for `O=C(NC(=S)Nc1ccc2oc(=O)ccc2c1)c1ccc(-c2cccc(Cl)c2Cl)o1` are -0.64 (inactive) and 0.44.
The corresponding values for `CCC(=O)Nc1nc(OC)cc(OC)n1` are 0.5 (inactive) and -0.32.
With `CCOc1ccc(C(=O)NC(=S)Nc2ccc(NC(=O)C(C)C)cc2)cc1[N+](=O)[O-]`, the z-score runs as follows: (OD600 30 h) -0.64 (inactive); under setting [1], 0.38.
The corresponding values for `Cc1ccccc1C1=NC(C(F)(F)F)(C(F)(F)F)c2c(n(-c3ccc(F)cc3)c(=O)[nH]c2=O)N1` are 0.91 (inactive) and 1.23.
The corresponding values for `O=C(/C=C/c1ccc(F)cc1)Nc1cccc(S(=O)(=O)Nc2cccc(C(F)(F)F)c2)c1` are -0.39 (inactive) and -0.2.
For the compound `Fc1ccccc1CNC(=S)Nc1ccc(Cl)cc1`, the z-score runs as follows: (OD600 30 h) -1.01 (inactive); under setting [1], -0.89.
The corresponding values for `Cc1ccc(C(=O)CNc2ccc(F)cc2)cc1` are 0.78 (inactive) and -0.09.
In the case of `CC(NC(=O)COC(=O)C1CCN(S(=O)(=O)c2ccccc2C(F)(F)F)CC1)c1ccccc1` (stereo not given), the z-score runs as follows: (OD600 30 h) 1.2 (inactive); under setting [1], 1.46.
The corresponding values for `COC(=O)c1ccc(NC(=O)CSc2nncc3ccc(OC)c(OC)c23)cc1` are -1.41 (inactive) and -0.89.
With `CC(C)CNC(=O)CC(NCC(C)C)C(=O)O` (stereo not given), the z-score (OD600 30 h) was 0.7 (inactive) and the z-score under setting [1] was 0.56.
Take `COc1ccc(C(=O)CSc2nnc(NC(=O)C3CC(=O)N(c4cccc(OC)c4)C3)s2)cc1` (stereo not given): the z-score is -0.16 (inactive) (OD600 30 h) and 0.63 under setting [1].
The corresponding values for `CN(C)C(=O)c1ccc2c(c1)C1C3CCC(C3)C1C(c1ccccc1)N2` (stereo not given) are -0.71 (inactive) and -0.66.
Regarding `COc1ccc(C(=O)NC2(C(F)(F)F)NC(=O)N(CCCc3ccccc3)C2=O)c(OC)c1OC` (stereo not given), the z-score is -0.49 (inactive) (OD600 30 h) and 0.17 under setting [1].
